From PubChem BioAssay (EPA / NIEHS)
Where “and” joins values, the source holds several entries; their conditions need not be identical. Equal values may be shown once. The source holds several records for some structures; these can differ, active in one and inactive in another. Calls of active or inactive are those of the source. Rule for the calls: active = hit-call score of the fitted dose curve at least 0.9, where 1 is the maximum; inactive = score below 0.9.

Columns and labels:
[1] = ATG_PPRE_CIS: Attagene CIS-FACTORIAL HepG2 Assay for human Peroxisome Proliferator-activated Response Element (PPRE) (AID 2282958); details: HepG2 PPRE cis-element reporter, Attagene transcription factor profiling; actives raise or lower the signal
Summary of the method: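 Read-out: fluorescent reporter mRNA fragments resolved by capillary electrophoresis after RT-PCR. HepG2 cells carried transiently transfected PPRE-driven cis reporter constructs and were dosed for 24 h; gain or loss of signal fitted relative to DMSO.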

[2] = ATG_RORE_CIS: Attagene CIS-FACTORIAL HepG2 Assay for human RAR-related Orphan Receptor Element (RORE) (AID 2282959); details: HepG2 Attagene cis-factorial RORE reporter, mRNA; actives raise or lower the signal
Summary of the method: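 Readout: fluorescent reporter mRNA by RT-PCR plus capillary electrophoresis, 24 h after dosing transfected HepG2 cells. Endogenous transcription factor activity on a cis promoter element is measured. Gain or loss of signal fitted against DMSO.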

[3] = ATG_Sox_CIS: Attagene CIS-FACTORIAL HepG2 Assay for human SRY-box transcription factor (SOX) (AID 2282960); details: HepG2 Attagene cis-factorial SOX reporter, mRNA; actives raise or lower the signal
Summary of the method: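 Read-out: fluorescent RT-PCR products of SOX1-linked reporter transcripts resolved by capillary electrophoresis, fitted bidirectionally against DMSO. Transiently transfected HepG2 cells, 24 h after chemical exposure, endogenous transcription factor activity.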

[4] = target: Transcription factor Sp1 (Homo sapiens) (UniProt P08047); experiment: ATG_Sp1_CIS: Attagene CIS-FACTORIAL HepG2 Assay for human Specificity Protein 1 (Sp1) (AID 2282961); details: HepG2 Sp1 cis-reporter transcription, actives raise or lower the signal
Summary of the method: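 Read-out: fluorescence of 6-FAM-labeled, HpaI-digested RT-PCR products separated by capillary electrophoresis. HepG2 cells carried transfected cis-element reporter units and were exposed to chemicals for 24 h; gain or loss of signal fitted relative to DMSO.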

[5] = target: Signal transducer and activator of transcription 3 (Homo sapiens) (UniProt P40763); experiment: ATG_STAT3_CIS: Attagene CIS-FACTORIAL HepG2 Assay for human Signal Transducer and Activator of Transcription 3 (STAT3) (AID 2282963); details: HepG2, Attagene cis-factorial STAT3 reporter transcription; actives raise or lower the signal
Summary of the method: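 Transcript-level reporter assay. HepG2 transient MRTU transfection, 24 h exposure, fluorescence detection after RT-PCR and CE; DMSO baseline.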

[6] = ATG_TA_CIS: Attagene CIS-FACTORIAL HepG2 Assay for human TA Basal Promoter (AID 2282964); details: HepG2 Attagene CIS-factorial TA basal promoter reporter; actives raise or lower the signal
Summary of the method: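 Transient MRTU transfection of HepG2 preceded 24 h compound exposure. Reporter mRNA levels were then read by RT-PCR with capillary electrophoresis, and this background-control endpoint was fitted bidirectionally to DMSO.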

[7] = ATG_TAL_CIS: Attagene CIS-FACTORIAL HepG2 Assay for human TAL Basal Promoter (AID 2282966); details: HepG2 Attagene cis-factorial TAL promoter reporter; actives raise or lower the signal;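 note: background control endpoint measuring basal TAL promoter reporter mRNA not a specific factor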
Summary of the method: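 Fluorescence of labelled reporter cDNA fragments, resolved by capillary electrophoresis, gave the readout. Human HepG2 liver cells carried transiently transfected cis-element reporter units and were treated for 24 hours; activity was fitted bidirectionally against DMSO.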

[8] = ATG_TGFb_CIS: Attagene CIS-FACTORIAL HepG2 Assay for human Transforming Growth Factor (TGF) (AID 2282967); details: HepG2 Attagene CIS TGFb reporter, mRNA transcription; actives raise or lower the signal
Summary of the method: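 After a 24-hour incubation with compound, transfected HepG2 cells were lysed for RNA; reporter cDNA was amplified, fluorescently end-labeled and separated by CE. DMSO served as baseline for bidirectional fits.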

[9] = ATG_SREBP_CIS: Attagene CIS-FACTORIAL HepG2 Assay for human Sterol Regulatory Element Binding (SREBP) (AID 2282962); details: HepG2 Attagene cis-factorial SREBP reporter, mRNA; actives raise or lower the signal
Summary of the method: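 HepG2 cells transiently transfected with multiplexed cis-element reporter units report endogenous transcription factor activity. After 24 h of chemical exposure, reporter mRNA was quantified by RT-PCR, 6-FAM labelling, HpaI digestion and capillary electrophoresis; bidirectional fits used DMSO as baseline.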

[10] = ATG_TCF_b_cat_CIS: Attagene CIS-FACTORIAL HepG2 Assay for human T-Cell-Factor with beta-catenin (TCF/b-cat) (AID 2282965); details: HepG2 TCF/beta-catenin cis-reporter transcription, actives raise or lower the signal
Summary of the method: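 HepG2 cells transiently transfected with multiple cis-promoter-regulated reporter transcription units, so endogenous transcription factor activity is measured. Reporter mRNA read 24 hours after dosing by RT-PCR, fluorescent labelling and capillary electrophoresis; bidirectional fitting against DMSO.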

Measured: AC50

Signal transducer and activator of transcription 3 (Homo sapiens), sequence (P40763 whole entry, looked up): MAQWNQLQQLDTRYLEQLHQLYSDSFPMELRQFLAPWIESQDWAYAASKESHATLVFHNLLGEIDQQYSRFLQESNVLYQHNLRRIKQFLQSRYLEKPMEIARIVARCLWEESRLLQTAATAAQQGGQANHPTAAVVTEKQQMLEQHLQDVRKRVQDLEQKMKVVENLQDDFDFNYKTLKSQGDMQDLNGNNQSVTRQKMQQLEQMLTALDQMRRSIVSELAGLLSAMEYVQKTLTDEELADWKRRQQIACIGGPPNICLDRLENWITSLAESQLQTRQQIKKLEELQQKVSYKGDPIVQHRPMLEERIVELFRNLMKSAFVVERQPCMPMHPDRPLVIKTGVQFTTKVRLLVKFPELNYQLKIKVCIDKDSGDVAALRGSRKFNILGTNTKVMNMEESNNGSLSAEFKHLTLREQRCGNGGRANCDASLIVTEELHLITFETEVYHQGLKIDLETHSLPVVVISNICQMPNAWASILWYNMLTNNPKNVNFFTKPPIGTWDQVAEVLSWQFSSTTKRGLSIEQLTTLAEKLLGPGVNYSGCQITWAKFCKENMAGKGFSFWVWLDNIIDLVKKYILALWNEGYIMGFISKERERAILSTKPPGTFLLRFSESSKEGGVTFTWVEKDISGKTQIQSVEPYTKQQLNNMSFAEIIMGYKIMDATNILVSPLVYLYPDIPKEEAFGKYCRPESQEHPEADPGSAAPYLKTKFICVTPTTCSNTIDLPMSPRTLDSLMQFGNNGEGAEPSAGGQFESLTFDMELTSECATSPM
Transcription factor Sp1 (Homo sapiens), sequence (P08047 whole entry, looked up): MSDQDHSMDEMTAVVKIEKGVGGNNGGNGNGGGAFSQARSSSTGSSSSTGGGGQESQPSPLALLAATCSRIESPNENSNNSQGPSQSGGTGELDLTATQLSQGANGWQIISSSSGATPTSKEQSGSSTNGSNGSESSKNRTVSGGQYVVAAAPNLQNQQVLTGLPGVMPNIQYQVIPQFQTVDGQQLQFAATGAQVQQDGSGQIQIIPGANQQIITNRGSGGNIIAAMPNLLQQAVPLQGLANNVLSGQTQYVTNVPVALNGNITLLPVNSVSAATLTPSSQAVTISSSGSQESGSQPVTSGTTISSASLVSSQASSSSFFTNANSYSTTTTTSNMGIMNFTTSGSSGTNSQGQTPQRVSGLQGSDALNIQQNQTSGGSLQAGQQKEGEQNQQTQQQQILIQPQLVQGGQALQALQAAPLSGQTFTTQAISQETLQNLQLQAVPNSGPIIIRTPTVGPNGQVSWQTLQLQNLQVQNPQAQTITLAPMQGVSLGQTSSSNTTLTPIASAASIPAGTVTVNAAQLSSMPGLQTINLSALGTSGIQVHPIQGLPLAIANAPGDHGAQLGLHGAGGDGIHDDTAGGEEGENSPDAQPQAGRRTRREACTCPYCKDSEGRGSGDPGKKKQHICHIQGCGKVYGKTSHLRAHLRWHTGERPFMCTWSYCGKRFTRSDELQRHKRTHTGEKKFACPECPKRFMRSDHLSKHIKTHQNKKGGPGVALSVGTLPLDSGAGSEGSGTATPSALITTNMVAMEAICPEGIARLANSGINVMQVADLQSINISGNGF

CCC(=O)C=Cc1ccc(OC)cc1
active: [3] 70.4 µM
not listed: [9] | [10]
inactive: all other assays above

CCCCC=O
not listed: [1]
inactive: all other assays above

O=C1c2ccccc2C(=O)c2c(O)c(O)cc(O)c21
not listed: [9] | [10]
inactive: all other assays above

CN(C)c1ccc(C(=C2C=CC(=[N+](C)C)C=C2)c2ccccc2)cc1
active: [3] 1.36 µM | [4] 1.43 µM | [9] 9.9 µM | [6] 0.752 µM | [10] 2.07 µM and 2.43 µM | [8] 1.85 µM
inactive: [3] | [4] | [9] | [5] | [6] | [7] | [8]

CC1CCC(C(=O)O)CC1 (stereo not drawn)
not listed: [9] | [10]
inactive: all other assays above

CCOC(C)=O
not listed: [9]
inactive: all other assays above

COCN(COC)c1nc(N(COC)COC)nc(N(COC)COC)n1
not listed: [7] | [9]
inactive: all other assays above

N=C(N)c1ccc(OCCCCCOc2ccc(C(=N)N)cc2)cc1
active: [6] 59 µM
not listed: [9] | [10]
inactive: all other assays above

CNNCc1ccc(C(=O)NC(C)C)cc1
not listed: [2] | [7]
inactive: all other assays above

O=C(c1cc(O)c(O)c(O)c1)c1ccc(O)c(O)c1O
not listed: [9]
inactive: all other assays above

CCCCCCCCCCCCOC(=O)c1cc(O)c(O)c(O)c1
not listed: [7] | [9]
inactive: all other assays above

CCCCCCCCCCCC
active: [8] 124 µM
inactive: [2] | [3] | [4] | [9] | [5] | [6] | [10] | [7] | [8]

CN(Cc1cnc2nc(N)nc(N)c2n1)c1ccc(C(=O)N[C@@H](CCC(=O)O)C(=O)O)cc1
not listed: [1]
inactive: all other assays above

CC1CCC(CO)CC1 (stereo not drawn)
not listed: [1] | [10]
inactive: all other assays above

c1cnc2c(c1)ccc1cccnc12
not listed: [1] | [2]
inactive: all other assays above

Cc1cc(C(=C2C=CC(=Nc3ccc(S(=O)(=O)O)cc3)C=C2)c2ccc(Nc3ccc(S(=O)(=O)O)cc3)cc2)cc(S(=O)(=O)O)c1N
not listed: [7] | [9] | [10]
inactive: all other assays above

O=C(c1ccccc1)c1ccccc1
not listed: [1] | [7] | [9]
inactive: all other assays above

Cc1[nH]nc2c1N=C(c1ccccc1Cl)c1cc([N+](=O)[O-])ccc1N2
active: [4] 0.357 µM | [6] 0.288 µM | [10] 3.71 µM
not listed: [1]
inactive: all other assays above

NS(=O)(=O)O
not listed: [2] | [9]
inactive: all other assays above

O=C(NO)c1ccccc1
active: [6] 76.7 µM | [8] 27.5 µM and 26.7 µM
inactive: [2] | [3] | [4] | [9] | [5] | [6] | [8]

Clc1ccc2c(Cl)ccnc2c1
active: [1] 41.2 µM
not listed: [7] | [9]
inactive: all other assays above

O=S(=O)(O)c1ccc2cc(O)ccc2c1
not listed: [1] | [2] | [10]
inactive: all other assays above

O=C1OC(=O)C(F)(F)C1(F)F
not listed: [7] | [9]
inactive: all other assays above

Cc1cc(=O)oc2cc(O)ccc12
not listed: [1] | [2]
inactive: all other assays above

NNC(=O)CCCCC(=O)NN
not listed: [9]
inactive: all other assays above

NC(=NCCCCCCN=C(N)/N=C(\N)Nc1ccc(Cl)cc1)/N=C(\N)Nc1ccc(Cl)cc1
active: [3] 22.1 µM and 25.5 µM | [4] 159 µM and 23.3 µM | [9] 23.3 µM | [8] 0.0763 µM
inactive: [3] | [4] | [9] | [5] | [6] | [8]

COC(O)c1ccccc1 (stereo not drawn)
not listed: [9] | [10]
inactive: all other assays above

CS(=O)(=O)c1ccc([C@@H](CC2CCCC2)C(=O)Nc2cnccn2)cc1Cl
active: [2] 60.2 µM | [3] 170 µM | [4] 160 µM | [9] 136 µM | [6] 100 µM | [10] 50.6 µM | [7] 148 µM
inactive: [5] | [8]

O=C1OC2(c3ccccc31)c1cc(I)c(O)c(I)c1Oc1c2cc(I)c(O)c1I
active: [2] 34.5 µM and 28.1 µM | [8] 93.8 µM
inactive: [2] | [3] | [4] | [5] | [6] | [10] | [7] | [8]

O=C(CCCN1CCC(O)(c2ccc(Cl)cc2)CC1)c1ccc(F)cc1
inactive: [3] | [10] | [8]
active: [2] 52.4 µM | [4] 33.4 µM | [9] 5.07 µM | [5] 59.5 µM | [6] 33.4 µM | [7] 53.8 µM

Cc1cccc2c1ccc1ccccc12
not listed: [9]
inactive: all other assays above

CCCCCCCCCC=CCC1CC(=O)OC1=O (stereo not drawn)
active: [9] 67.9 µM
not listed: [1]
inactive: all other assays above

CCCCCCCCCCCCCCC
not listed: [1]
inactive: all other assays above

O=C(O)CN(CCCN(CC(=O)O)CC(=O)O)CC(=O)O
not listed: [9]
inactive: all other assays above
